# Measured values as given in the supplement of paper PMC10338343.
# ± gives the standard deviation. The full ranking holds about 6,200 sequences; the median of “pre-steady-state target cleavage rate” is about 0.29, and the highest 2% start at about 2. Many of the other results were omitted from the sample, so the highest values are more common in it than they were.
# System: MIWI (PIWIL1) piRISC loaded with piRNA #1 (30 nt)
# Experiment: pre-steady-state target cleavage rate (min^-1); MIWI and MILI are mouse PIWI proteins and EfPiwi is from a freshwater sponge; tags in brackets are library labels; higher = faster piRNA-guided slicing of the target
# Conditions: guide: piRNA #1 5'p-UGAGGUAGUAGGUUGUAUAGUAUCCAGAGG; auxiliary factor: 500 nM mouse GTSF1
# Experimental: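 Cleave-'n-Seq: a library of target RNAs (target site embedded in constant flanks, ACAGCATTCCGCGTTAGTGATATCCG... 5' flank; DNA-blocked outside the site) at 0.1 nM was incubated with 1 nM active mouse MILI or MIWI piRISC (synthetic 5'-monophosphorylated piRNA guide) with or without 500 nM mouse GTSF1 at 33 °C for 1 min to 16 h. Uncleaved targets were sequenced and normalised to non-target controls, and the pooled three trials were fitted to a burst-and-steady-state model to give the pre-steady-state cleavage rate (min^-1; k3 is constrained to at most 1e-4). Sequence is the target site only; target names encode pairing extent (gX:gY) and contiguous / 1-mismatch / 2-mismatch / bulge geometry. Fits with R² ≤ 0 are excluded.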
row,Sequence,pre-steady-state target cleavage rate
1,CCUCAGGAUACUAUACAACCUACUACCUCA,1.98 ± 0.12
2,GCUCUGGUUACUUUACAACCUACUACCUCA,1.7 ± 0.089
3,GGAGAGGAUACUAUACAUCCUACUUCCUCA,0.0568 ± 0.0099
4,GGAGAGCAUACUAUACAACGUACUACCUCA,0.557 ± 0.036
5,CCUCUGGAUACUAUUACAACCUACUACCUCA,1.82 ± 0.12
6,CCUCUGGAUAGAAUACAACCUACUACCUCA,1.24 ± 0.066
7,GGUGUGGUUACUAUACAACCUACUACCUCA,1.54 ± 0.097
8,GCUCUGGAUAGAUUACAACCUACUACCUCA,0.735 ± 0.048
9,GGAGAGGAUACUAUGCAACCUACUACCUCA,1.62 ± 0.095
10,GGUCAGGAAACUAUACAACCUACUACCUCA,1.77 ± 0.12
11,GCUCUGGAUACUUACAACCUACUACCUCA,1.18 ± 0.1
12,GGAGACGAUACUAUACAACCUACUACCUUA,1.35 ± 0.09
13,CCUGACGAUACUAUACAACCUACUACCUCA,2.06 ± 0.12
14,GGUCUUGAUACUAUACAACCUACUACCUCA,1.87 ± 0.11
15,GCUCUGGAUACUAUACAACCUAAUACCUCA,1.55 ± 0.12
16,GGUCUGGAUACUAUCCAACCUACUACCUCA,1.96 ± 0.14
17,GGAGUGGAUACUAUACAACCUACGUACCUCA,0.712 ± 0.076
18,GGAGACCUAUCUAAACAACCUACAACCUCA,0.00335 ± 0.0022
19,GGAGGGGAUACUAUACAACCUACUACCUCA,1.51 ± 0.069
20,CCUCUGGAUACUAUAUAACCUACUACCUCA,2.07 ± 0.12
21,GCUCUGGUUACUAUACAACCUACUACCACA,2.3 ± 0.24
22,GGAGACCUAUGUAUACAACCUACUACUCA,0.00349 ± 0.0019
23,CCUCUCGAUACUAUACAACCUACUACCUCA,2.01 ± 0.12
24,GGACAGGAUACUAAACAACCUACUACCUCA,1.64 ± 0.11
25,GCUCUGCAUACUAUACAACCUACUACCUCA,1.96 ± 0.11
26,GGUCUCGAUACUAUACAACCUACUACCACA,0.758 ± 0.064

row,Sequence,pre-steady-state target cleavage rate
1,GCUCUGGAUACUAUACAACCUACAACCUGA,0.744 ± 0.14
2,GCUCUGGAUACUAUACAACCAACUACCACA,0.153 ± 0.018
3,GCUGACGAUACUAUACAACCUACUACCUCA,1.84 ± 0.1
4,GCACUCGAUACUAUACAACCUACUACCUCA,1.43 ± 0.059
5,GGAGACCUAUGUAUAGAACCUUCUACCUCA,0.0033 ± 0.0012
6,GGUCAGGAUUCUAUACAACCUACUACCUCA,1.77 ± 0.12
7,GCUCAGGAUACAAUACAACCUACUACCUCA,1.9 ± 0.12
8,GGAGUGGAUACUAAACAACCUACUUCCUCA,0.0286 ± 0.0079
9,GCUCUGCAUACUAUACAACCUACUACGUCA,1.24 ± 0.086
10,GGAGUGGAUACUUUACAACCUACUACCUCA,1.53 ± 0.086
11,GGACUGGAUGCUAUACAACCUACUACCUCA,1.82 ± 0.15
12,GCUCUGGAUACUAUACAACCUAUCUACCUCA,0.356 ± 0.028
13,CCUCAGGAUACUAUACAACCUACUACCACA,2.43 ± 0.17
14,GGUCUGGUUACAAUACAACCUACUACCUCA,1.59 ± 0.12
15,GCUCUGGAUACUAUACAACCUACUACCUUCA,1.9 ± 0.13
16,GGUGUGGAUACUAUACAACCUACUACCUGA,0.419 ± 0.069
17,CCUGUGGAUACUAUACAACCUACAACCUCA,0.383 ± 0.043
18,GGAGACGAUACAAUACAACCUACUUCCUCA,0.408 ± 0.056
19,GGAGACCUAUCUAUACUACCUACAACCUCA,0.0031 ± 0.0021
20,CCUCUCGGAUACUAUACAACCUACUACCUCA,2.06 ± 0.15
21,GCUCUCGGAUACUAUACAACCUACUACCUCA,1.76 ± 0.088
22,GCUUUGGAUACUAUACAACCUACUACCUCA,1.91 ± 0.11
23,GGUCUGGAUACUAUGCAACCUACUACCUCA,1.73 ± 0.12
24,GCUCUUGAUACUAUACAACCUACUACCUCA,2.03 ± 0.11
25,GGAGACGAAAGUAUACAACCUACUACCUCA,0.527 ± 0.062
26,GCUAUGGAUACUAUACAACCUACUACCUCA,1.93 ± 0.092

row,Sequence,pre-steady-state target cleavage rate
1,GGAGAAGAUACUAUACAACCUACUACCUCA,2.04 ± 0.11
2,GGAGACCAAACUAUACAUCCUACUACCUCA,0.513 ± 0.06
3,CCUCUGGAUACUAUACAACCUACUACCUCA [g2:g30:cont:t1A],1.96 ± 0.12
4,GGAGUGGAUACUAUACAACCUACAACCUCA,0.314 ± 0.037
5,CCUCUUGGAUACUAUACAACCUACUACCUCA,2.3 ± 0.12
6,CCUCAGGAUUCUAUACAACCUACUACCUCA,2.24 ± 0.13
7,GGAGACCUUACUAUACAACCUACUUCCUCA,0.399 ± 0.035
8,GGUCUGGUUACUUUACAACCUACUACCUCA,1.69 ± 0.13
9,GGAGUGUGAUACUAUACAACCUACUACCUCA,1.81 ± 0.1
10,CCUCACCAUACUAUACAACCUACUACCUCA,2.03 ± 0.12
11,GGUCUGGAUACUUAUCAACCUACUACCUCA,0.863 ± 0.11
12,GGAGUGCAUACUAUACAACCUACUACGUCA,0.629 ± 0.053
13,GGAGACCAUACUAUACAACCUACCUACCUCA,1.06 ± 0.066
14,CCUCUGGAUACAAUACAACCUACUACCUGA,0.657 ± 0.085
15,GGAGACGAUACUAUACAACAUACUACCUCA,1.16 ± 0.077
16,GGAGACCUAAAUAUACAACCUACUACCUCA,0.106 ± 0.021
17,GGAGACCUAUGAUAUCAACCUACUACCUACA,< 0.0001
18,GGUGACGAUACUAUACAACCUACUACCUCA,1.82 ± 0.098
19,CCUCUGGAUACUAUACAACCUACUAACCUCA,2.09 ± 0.13
20,GGAGACGAAACUAUACAAGCUACUACCUCA,0.872 ± 0.057
21,GCUCUGGAUACUUAUACAACCUACUACCUCA,1.53 ± 0.084
22,GGAGUAGAUACUAUACAACCUACUACCUCA,1.55 ± 0.074
23,CCACUGGAUUCUAUACAACCUACUACCUCA,2.08 ± 0.12
24,GGUCUCGAUUCUAUACAACCUACUACCUCA,1.74 ± 0.1
25,CCUGCUGGAUACUAUACAACCUACUACCUCA,2.06 ± 0.12
